Consider 30 compounds from the supplement of paper PMC13380429.

For assay [1], the system named is Vero E6 infected with SARS-CoV-2. The assay can be described thus: morphology score (similarity to uninfected cells); higher = more like uninfected cells. The note with it: 24 h.
The test system is the same in assay [2]. The assay is described as follows: SARS-CoV-2 infection rate relative to infected DMSO; higher = more infection, active = 60 or less. The settings on record: 24 h.

Compound `CC(C)(C)C(=O)C(Oc1ccc(Cl)cc1)n1ccnc1` (stereo not given) [climbazole] (10 µM) came in with a morphology score in assay [1] of 0.217. Moreover, in assay [2], the SARS-CoV-2 infection rate was 91.5% (inactive).
The compound `CC(C)OC(=O)C(C)(C)Oc1ccc(C(=O)c2ccc(Cl)cc2)cc1` [fenofibrate] (10 µM) yielded a morphology score in assay [1] of 0.0415. Moreover, the SARS-CoV-2 infection rate in assay [2] was 101% (inactive).
In turn, `CN1Cc2c(C(=O)OC(C)(C)C)ncn2-c2ccsc2C1=O` (10 µM) yielded a morphology score in assay [1] of -0.00637. In addition, the SARS-CoV-2 infection rate in assay [2] was 102% (inactive).
As to `Clc1ccc(C(c2ccccc2Cl)C(Cl)Cl)cc1` (stereo not given) [mitotane] (10 µM), the morphology score in assay [1] was -0.173. Further, the SARS-CoV-2 infection rate in assay [2] was 112% (inactive).
In the same order, the values of `O[C@@H](CN1CCC(Cc2ccc(F)cc2)CC1)c1ccc(Cl)cc1` (racemic) [eliprodil] (10 µM) are 0.218 and 87% (inactive).
On the same counts, the results for `Cc1ccc(=O)n(-c2ccccc2)c1` [pirfenidone] (10 µM) are 0.289 and 83% (inactive).
`CN1CCN(c2ccc3ccccc3n2)CC1` [N-methylquipazine] (10 µM): in assay [1], the morphology score was 0.139. The SARS-CoV-2 infection rate in assay [2] is 100% (inactive).
Take `CC(C)[C@@H](C)/C=C/[C@@H](C)[C@H]1CC[C@H]2C3=CC=C4C[C@@H](O)CC[C@]4(C)[C@H]3CC[C@]12C` [ergosterol] (10 µM): the morphology score in assay [1] turned out to be 0.0665. Besides, the SARS-CoV-2 infection rate in assay [2] is 104% (inactive).
Take `COc1ccc(-c2cc(=O)c3c(O)c(OC)c(O)cc3o2)cc1OC` [eupatilin] (10 µM): the morphology score in assay [1] was -0.0115. The SARS-CoV-2 infection rate in assay [2] is 109% (inactive).
On the same counts, the results for `C[C@@H]1C[C@H]2[C@@H]3CCC4=CC(=O)C=C[C@]4(C)[C@@]3(F)[C@@H](O)C[C@]2(C)[C@H]1C(=O)CO` [desoximetasone] (10 µM) are 0.067 and 91% (inactive).
Consider `CN1C(C(=O)Nc2ccccn2)=C(O)c2sc(Cl)cc2S1(=O)=O` [lornoxicam] (10 µM), for which the morphology score in assay [1] stood at 0.00915. Also, the SARS-CoV-2 infection rate in assay [2] is 97% (inactive).
Compound `CC(C)Nc1nc2cc(Cl)c(Cl)cc2n1[C@H]1O[C@@H](CO)[C@H](O)[C@@H]1O` [maribavir] (10 µM) returned a morphology score in assay [1] of -0.0681. Also, the SARS-CoV-2 infection rate in assay [2] is 122% (inactive).
In the case of `CCCNCC(O)COc1ccccc1C(=O)CCc1ccccc1` (stereo not given) [propafenone] (0.833333 µM), in assay [1], the morphology score was -0.109. For the same compound, the SARS-CoV-2 infection rate in assay [2] was 110% (inactive).
In the same order, the values of `CS(=O)(=O)c1ccc(-c2cnc(NCc3ccco3)n3cnnc23)cc1` (10 µM) are 0.197 and 83% (inactive).
In the same order, the values of `CC(C)(C)NCC(O)c1cc(Cl)c(N)c(C(F)(F)F)c1` (stereo not given) [mabuterol] (10 µM) are -0.0501 and 107% (inactive).
On to `Cc1ccc(S(=O)(=O)c2ccc([N+](=O)[O-])o2)cc1` (0.833333 µM), for which the morphology score in assay [1] was determined as 0.215. For the same compound, the SARS-CoV-2 infection rate in assay [2] was 68% (inactive).
In the same order, the values of `Cn1cc(C(F)(F)F)nc1-c1ccc(OCC(O)CNCCOc2ccc(O)c(C(N)=O)c2)cc1` (stereo not given) (10 µM) are -0.123 and 112% (inactive).
Take `Cn1c(=O)c2c(ncn2CCOC(=O)C(C)(C)Oc2ccc(Cl)cc2)n(C)c1=O` [etofylline-clofibrate] (10 µM): the morphology score in assay [1] is -0.162. Also, in assay [2], the SARS-CoV-2 infection rate is 114% (inactive).
In the same order, the values of `O=C(O)c1ccc(CN2CCC(CN[C@@H]3C[C@H]3c3ccccc3)CC2)cc1` (10 µM) are 0.106 and 98% (inactive).
Compound `O=C1O[C@H](CO)[C@@H](O)[C@H](O)[C@H]1O` [gluconolactone] (10 µM) yielded a morphology score in assay [1] of 0.0736. The SARS-CoV-2 infection rate in assay [2] was 98% (inactive).
The compound `CCOC(=O)[C@H](CCc1ccccc1)N[C@@H](C)C(=O)N(CC(=O)O)C1Cc2ccccc2C1` [delapril] (10 µM) displayed a morphology score in assay [1] of -0.0271. Besides, the SARS-CoV-2 infection rate in assay [2] is 108% (inactive).
Regarding `CC(C)C1=C2[C@H]3CC[C@@H]4[C@@]5(C)CC[C@H](OC(=O)CC(C)(C)C(=O)O)C(C)(C)[C@@H]5CC[C@@]4(C)[C@]3(C)CC[C@@]2([C@@H](O)CN(CCN(C)C)Cc2ccc(Cl)cc2)CC1=O` (10 µM), the morphology score in assay [1] came to 0.203. In addition, in assay [2], the SARS-CoV-2 infection rate was 96% (inactive).
With `OC[C@H]1O[C@H](O[C@]2(CCl)O[C@H](CCl)[C@@H](O)[C@@H]2O)[C@H](O)[C@@H](O)[C@H]1Cl` [sucralose] (10 µM), the morphology score in assay [1] stood at 0.0888. Moreover, the SARS-CoV-2 infection rate in assay [2] was 97% (inactive).
Compound `N#CC(c1ccnc(OCc2ccc(CN3CCOCC3)cc2)n1)c1nc2ccccc2s1` (stereo not given) (10 µM) registered a morphology score in assay [1] of 0.195. Further, in assay [2], the SARS-CoV-2 infection rate was 99.5% (inactive).
The compound `COc1ccccc1N1CCN(CCCCN2C(=O)c3ccccc3C2=O)CC1` (10 µM) showed a morphology score in assay [1] of 0.185. Moreover, in assay [2], the SARS-CoV-2 infection rate is 99% (inactive).
The compound `O=C(COP(=O)(O)O)[C@@H](O)[C@H](O)[C@H](O)COP(=O)(O)O` [fosfructose] (10 µM) returned a morphology score in assay [1] of -0.202. Also, the SARS-CoV-2 infection rate in assay [2] is 120% (inactive).
As to `CCCCc1cc2ccccc2c(OCCN(C)C)n1` [dimethisoquin] (10 µM), the morphology score in assay [1] stood at 0.41. Besides, the SARS-CoV-2 infection rate in assay [2] is 71.5% (inactive).
Turning to `O=C1OC2(c3ccccc31)c1cc(I)c(O)c(I)c1Oc1c2cc(I)c(O)c1I` [erythrosine] (0.833333 µM), the morphology score in assay [1] turned out to be 0.0913. The SARS-CoV-2 infection rate in assay [2] was 116% (inactive).
As for `O=c1[nH]c2ccccc2n1C1CCN(CCCC(c2ccc(F)cc2)c2ccc(F)cc2)CC1` [pimozide] (10 µM), the morphology score in assay [1] was determined as 0.48. In addition, in assay [2], the SARS-CoV-2 infection rate is 66.5% (inactive).
Regarding `CNCCC=C1c2ccccc2CCc2ccccc21` [nortriptyline] (0.833333 µM), the morphology score in assay [1] is -0.1. Moreover, the SARS-CoV-2 infection rate in assay [2] is 110% (inactive).
